# Assay results reported in PubChem BioAssay AID1159580 (chemical genetic matrix, 2015).
# Values joined by “and” are separate entries in the source; they are usually repeats but may differ in a detail not shown here. Equal values may be shown once. About 2,000 (36%) of roughly 5,500 compounds were called active. Roughly 18% stayed inconclusive and do not appear here. The list shows a part of the results. Unmarked numbers belong to inactive results. Cut-off read from the data, not from the text of the source: active = normalized growth mostly below about 0.91 (no sharp cut-off); inconclusive = no clear call, values can overlap the other calls; inactive = mostly above about 0.92.
# Test: chemical genetic growth profiling, strain panel (AID 1159580);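 note: tested at 20 µM; growth read once vehicle control cultures reached saturation at 30 °C; 1 = growth at the plate median or of vehicle wells; lower values mean less growth of the strain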
# Conditions: S. cerevisiae deletion strains, growth OD
structure (smiles),measurement,setting,value
Cc1onc(-c2ccccc2)c1C(=O)NC1C(=O)N2[C@@H]1SC(C)(C)[C@@H]2C(=O)O (some centres not stated),normalized growth,"locus YAL013W, strain DEP1, stronger effect = lower value",1.01
same,normalized growth,"locus YAL021C, strain ccr4, stronger effect = lower value",1.02
same,normalized growth,"locus YAL026C, strain drs2, stronger effect = lower value",1.01
same,normalized growth,"locus YAL030W, strain snc1, stronger effect = lower value",1.02
same,normalized growth,"locus YBL061C, strain skt5, stronger effect = lower value",1.02
same,normalized growth,"locus YBR009C, strain hhf1, stronger effect = lower value",1.02
same,normalized growth,"locus YBR021W, strain FUR4, stronger effect = lower value",0.99
same,normalized growth,"locus YBR023C, strain chs3, stronger effect = lower value",1.02
same,normalized growth,"locus YBR171W, strain sec66, stronger effect = lower value",1.02
same,normalized growth,"locus YBR229C, strain ROT2, stronger effect = lower value",1
same,normalized growth,"locus YBR231C, strain swc5, stronger effect = lower value",1.01
same,normalized growth,"locus YBR279W, strain paf1, stronger effect = lower value",1.01
same,normalized growth,"locus YCL011C, strain gbp2, stronger effect = lower value",1.03
same,normalized growth,"locus YCL016C, strain dcc1, stronger effect = lower value",1.06
same,normalized growth,"locus YCL029C, strain bik1, stronger effect = lower value",1.02
same,normalized growth,"locus YCL061C, strain MRC1, stronger effect = lower value",1.02
same,normalized growth,"locus YCL069W, strain vba3, stronger effect = lower value",1.02
same,normalized growth,"locus YCR088W, strain abp1, stronger effect = lower value",1.02
same,normalized growth,"locus YDL005C, strain med2, stronger effect = lower value",1.01
same,normalized growth,"locus YDL035C, strain GPR1, stronger effect = lower value",1
same,normalized growth,"locus YDL040C, strain nat1, stronger effect = lower value",1.01
same,normalized growth,"locus YDL074C, strain BRE1, stronger effect = lower value",1.03
same,normalized growth,"locus YDL101C, strain DUN1, stronger effect = lower value",1.02
same,normalized growth,"locus YDL134C, strain PPH21, stronger effect = lower value",1
same,normalized growth,"locus YDL185W, strain tfp1, stronger effect = lower value",1.01
same,normalized growth,"locus YDL192W, strain arf1, stronger effect = lower value",1.01
same,normalized growth,"locus YDR001C, strain nth1, stronger effect = lower value",1.01
same,normalized growth,"locus YDR069C, strain doa4, stronger effect = lower value",1.01
same,normalized growth,"locus YDR101C, strain arx1, stronger effect = lower value",1.01
same,normalized growth,"locus YDR137W, strain rgp1, stronger effect = lower value",1.04
same,normalized growth,"locus YDR150W, strain NUM1, stronger effect = lower value",1.01
same,normalized growth,"locus YDR159W, strain sac3, stronger effect = lower value",1
same,normalized growth,"locus YDR162C, strain NBP2, stronger effect = lower value",1.01
same,normalized growth,"locus YDR195W, strain ref2",0.996
same,normalized growth,"locus YDR297W, strain sur2, stronger effect = lower value",1.01
same,normalized growth,"locus YDR318W, strain mcm21, stronger effect = lower value",1.01
same,normalized growth,"locus YDR334W, strain swr1, stronger effect = lower value",1.02
same,normalized growth,"locus YDR335W, strain msn5, stronger effect = lower value",1.02
same,normalized growth,"locus YDR388W, stronger effect = lower value",1.01
same,normalized growth,"locus YDR392W, strain spt3, stronger effect = lower value",0.959
same,normalized growth,"locus YDR502C, strain sam2, stronger effect = lower value",1.01
same,normalized growth,"locus YEL003W, strain gim4, stronger effect = lower value",0.988
same,normalized growth,"locus YEL037C, strain rad23, stronger effect = lower value",1.01
same,normalized growth,"locus YEL061C, strain CIN8 (second series), stronger effect = lower value",1
same,normalized growth,"locus YEL061C, strain CIN8, stronger effect = lower value",1.01
same,normalized growth,"locus YER015W, strain faa2, stronger effect = lower value",1.01
same,normalized growth,"locus YER016W, strain bim1, stronger effect = lower value",1.03
same,normalized growth,"locus YER110C, stronger effect = lower value",1.01
same,normalized growth,"locus YER111C, strain swi4, stronger effect = lower value",1.01
same,normalized growth,"locus YER155C, strain BEM2 (second series), stronger effect = lower value",1.02
same,normalized growth,"locus YER155C, strain BEM2, stronger effect = lower value",1.01
same,normalized growth,"locus YER167W, strain BCK2, stronger effect = lower value",1.01
same,normalized growth,"locus YFR010W, strain ubp6, stronger effect = lower value",1.01
same,normalized growth,"locus YGL078C, strain dbp3, stronger effect = lower value",0.998
same,normalized growth,"locus YGL086W, strain mad1, stronger effect = lower value",0.991
same,normalized growth,"locus YGL167C, strain pmr1, stronger effect = lower value",1.02
same,normalized growth,"locus YGL173C, strain kem1, stronger effect = lower value",1.01
same,normalized growth,"locus YGL227W, strain vid30, stronger effect = lower value",1.02
same,normalized growth,"locus YGL240W, strain doc1, stronger effect = lower value",1.02
same,normalized growth,"locus YGL248W, strain PDE1, stronger effect = lower value",1
same,normalized growth,"locus YGL253W, strain hxk2, stronger effect = lower value",1.02
same,normalized growth,"locus YGR078C, strain PAC10, stronger effect = lower value",1.02
same,normalized growth,"locus YGR135W, strain pre9, stronger effect = lower value",1.01
same,normalized growth,"locus YGR229C, strain SMI1, stronger effect = lower value",1
same,normalized growth,"locus YGR252W, strain gcn5, stronger effect = lower value",0.939
same,normalized growth,"locus YHR013C, strain ard1, stronger effect = lower value",1.22 [resistant] (active)
same,normalized growth,"locus YHR027C, strain rpn1, stronger effect = lower value",1.02
same,normalized growth,"locus YHR030C, strain SLT2, stronger effect = lower value",1.01 and 0.989
same,normalized growth,"locus YHR079C, strain IRE1 (second series), stronger effect = lower value",1.01
same,normalized growth,"locus YHR079C, strain IRE1, stronger effect = lower value",0.965
same,normalized growth,"locus YHR094C, strain hxt1, stronger effect = lower value",1.01
same,normalized growth,"locus YHR129C, strain ARP1, stronger effect = lower value",1.01
same,normalized growth,"locus YHR142W, strain chs7, stronger effect = lower value",1.02
same,normalized growth,"locus YHR200W, strain rpn10, stronger effect = lower value",1.02
same,normalized growth,"locus YIL066C, strain RNR3, stronger effect = lower value",1.01
same,normalized growth,"locus YIL073C, strain SPO22, stronger effect = lower value",1.01
same,normalized growth,"locus YIL125W, strain kgd1, stronger effect = lower value",1.01
same,normalized growth,"locus YIR030C, strain dcg1, stronger effect = lower value",1.02
same,normalized growth,"locus YJL092W, strain hpr5, stronger effect = lower value",1.02
same,normalized growth,"locus YJL095W, strain BCK1 (second series), stronger effect = lower value",1.02
same,normalized growth,"locus YJL095W, strain BCK1, stronger effect = lower value",1.01 and 0.989
same,normalized growth,"locus YJL115W, strain asf1, stronger effect = lower value",1.01
same,normalized growth,"locus YJL129C, strain trk1, stronger effect = lower value",0.994
same,normalized growth,"locus YJL134W, strain LCB3, stronger effect = lower value",1.01
same,normalized growth,"locus YJL154C, strain vps35, stronger effect = lower value",1.02
same,normalized growth,"locus YJL164C, strain tpk1, stronger effect = lower value",1.02
same,normalized growth,"locus YJL166W, strain qcr8, stronger effect = lower value",1.03
same,normalized growth,"locus YJL168C, strain set2, stronger effect = lower value",1
same,normalized growth,"locus YJL187C, strain SWE1 (second series), stronger effect = lower value",1.01
same,normalized growth,"locus YJL187C, strain SWE1, stronger effect = lower value",1.02
same,normalized growth,"locus YJR043C, strain POL32, stronger effect = lower value",1.02
same,normalized growth,"locus YJR066W, strain TOR1, stronger effect = lower value",0.933
